# Only some compounds are listed: those with a hit (about 5.7% of all), similar ones and a draw of the others.
# hgDAF-12 ag: agonists of H. glycines DAF-12 nuclear receptor. HEK293 GAL4-hgDAF12 UAS-luciferase reporter, agonist luminescence; normalized to butyrate control. activation, % at 6.8 µM. actives 1.8% (n = 370,000). AID 687014;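 active means activation above a cutoff set at the mean of all screened compounds plus 3 SD, cut at about 10% in these data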
# DAX1 inh-1: inhibits human nuclear receptor DAX1; P51843; inhibition, % at 6.75 µM; actives 0.99% (n = 340,000); HEK293 Gal4-DAX1 luciferase reporter, luminescence;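 active means inhibition above the mean over all tested compounds plus 3 SD, cut at about 4.2% in these data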;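 further: inhibition shows as a rise in luminescence from relieved DAX1 repression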
# AHR activator: activates the human aryl hydrocarbon receptor | P35869 | AHR-responsive luciferase reporter cells, luminescence | activation, % at 5 µM | actives 2.5% (n = 320,000) | AID 2796; in the data active means activation above about 47%
# hcDAF12 agonist: activators of H. contortus DAF-12 nuclear receptor; actives 1.4% (n = 370,000); HEK293 hcDAF-12 lit1-tk-luc reporter, luminescence; 0% DMSO, 100% Δ7-dafachronic acid; activation, % at 6.8 µM;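 active means activation above the mean of all tested compounds plus 3 SD, cut at about 5.5% in these data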
# DAX1 inh-2: inhibitors of DAX1 repression of SF-1 activated StAR promoter; HEK293T StAR-luciferase reporter, SF-1/DAX-1 repression relief; inhibition, % at 6.8 µM; actives 1.1% (n = 370,000); AID 652010;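 active means inhibition above the mean over all tested compounds plus 3 SD, cut at about 3.6% in these data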;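 further: higher inhibition means more luminescence from relief of DAX-1 repression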
# ssDAF-12 act: S. stercoralis DAF-12 activation, primary screen; HEK293 ssDAF-12/GRIP1 lit1-tk-luc reporter, luminescence; % of 3 µM dafachronic acid response; activation, % at 6.8 µM; actives 1% (n = 370,000);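 active means activation above the mean over all tested compounds plus 3 SD, cut at about 0.9% in these data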
# AHR act cf: human AHR activation, confirmation; shares compounds with AHR activator; human cells, AHR-responsive luciferase reporter, luminescence; activation, % at 9 µM; actives 87% (n = 2,300); AID 2845; in the data active means activation above about 49%;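 further: HepG2 hepatoma cells carrying a DRE-driven firefly luciferase reporter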
# PXR act counter: activates human PXR in AHR activator counter-screen. shares compounds with AHR activator. cell-based PXR reporter, luciferase luminescence. activation, % at 11.6 µM. actives 88% (n = 2,300). AID 434939; in the data active means activation above about 11%;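 further: human hepatoma DPX-2 cells expressing full-length human PXR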
# Target sequence (O75469 whole entry, looked up): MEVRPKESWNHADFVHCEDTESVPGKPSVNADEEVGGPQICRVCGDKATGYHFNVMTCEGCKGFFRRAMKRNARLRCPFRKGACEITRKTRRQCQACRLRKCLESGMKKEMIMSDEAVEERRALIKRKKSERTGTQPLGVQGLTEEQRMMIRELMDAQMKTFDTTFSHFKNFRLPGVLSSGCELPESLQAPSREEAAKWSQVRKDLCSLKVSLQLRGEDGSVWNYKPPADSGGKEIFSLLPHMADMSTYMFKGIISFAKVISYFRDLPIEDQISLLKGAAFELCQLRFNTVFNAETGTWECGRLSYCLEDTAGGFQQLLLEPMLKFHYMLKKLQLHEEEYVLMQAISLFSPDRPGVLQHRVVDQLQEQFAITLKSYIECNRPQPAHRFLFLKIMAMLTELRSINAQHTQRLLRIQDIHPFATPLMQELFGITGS
# A number is an active result; – = inactive; · = no result given; + = active, no number.
SMILES,hgDAF-12 ag,DAX1 inh-1,AHR activator,hcDAF12 agonist,DAX1 inh-2,ssDAF-12 act,AHR act cf,PXR act counter
Cc1cc(C(=O)CN2C(=O)c3ccccc3C2=O)c(C)n1Cc1cccs1,–,–,–,–,–,–,·,·
Cc1ccc(C(=O)c2sc3c(c2N)c(=O)[nH]c(=O)n3CCc2ccccc2)cc1,–,–,86,–,–,–,93,42
N#Cc1c(SCC(=O)Nc2ccc(Cl)cc2Cl)sc2c(O)cc(=O)[nH]c12,–,–,–,–,–,–,·,·
NC(=O)NC[C@@H]1CC[C@@H](Cc2ccc(-c3ccccc3)cc2)O1,·,–,·,·,·,·,·,·
Cc1cc(C)n(-c2nc(-c3cccc(Cl)c3)cs2)n1,–,–,109,–,–,–,101,22
Cc1ccccc1Cn1cc(COC(=O)NCCc2ccccc2)nn1,–,·,·,–,–,–,·,·
CCOCC(=O)Nc1cccc(-c2nc3cccnc3s2)c1C,–,–,88,–,–,–,107,·
Cc1cc(C)c2nc(-c3ccccc3)ccc2c1,–,·,·,–,–,–,·,·
Cc1ccc(S(=O)(=O)/N=C(/Nc2ccc(O)c(C(=O)O)c2)c2ccccc2)cc1,–,–,–,–,–,–,·,·
Cc1occc1C(=O)Nc1sc2c(c1C(N)=O)CCCCC2,–,–,83,–,–,–,79,49
CCc1ccccc1NC(=O)Nc1ccc2c(c1)OCO2,–,–,87.0,–,–,–,92.3,85.8
Cc1cccn2c(=O)c(C(=O)NCCCN3CC(C)CC(C)C3)c(O)nc12 (stereo unspecified),–,–,–,–,–,–,·,·
COc1ccc(CCNC(=O)CCS(=O)(=O)c2ccc3c(c2)NC(=O)C(C)S3)cc1OC (stereo unspecified),–,–,–,–,–,–,·,·
Fc1ccc(/C=N/NC(=S)Nc2cccnc2)cc1F,–,–,99,–,–,–,92,14
Cc1ccc(/C=N/NC(=O)c2c(C)nc3ccc(Cl)cn23)cc1,–,·,·,–,–,–,·,·
O=c1c2ccccc2nc(SCc2nc3ccccc3s2)n1CCCO,–,–,89,–,–,–,107,52
COc1ccc(S(=O)(=O)N2CCOCC2)cc1NC(=O)c1c(C)noc1C,–,–,·,–,–,–,·,·
Cc1cc(C(=O)NCCCn2ccnc2)sc1-c1ccccc1,–,–,70.3,–,–,–,·,·
COc1ccc([C@H]2CC(=O)C=C(c3ccc(Cl)c(C(F)(F)F)c3)C2)cc1OC,–,–,–,–,–,–,·,·
CC(C)C(=O)NC(=S)Nc1sc2c(c1C(N)=O)CCCC2,11,–,90,–,–,–,97,16
CC1CN(C(=O)COC(=O)c2ccc3ncsc3c2)CC(C)O1 (stereo unspecified),–,–,–,–,–,–,·,·
Cc1nc(-c2cccc(NC(=O)c3ccc(-n4nccc4C)cc3)c2)cs1,–,–,–,–,–,–,·,·
CN1C(=O)[C@@]2(O[C@H]3c4ccccc4C=CN3C3=C2C(=O)CCC3)c2ccccc21,–,·,·,–,–,–,·,·
c1ccc2c(c1)nc(N1CCOCC1)c1c3ccccc3[nH]c21,–,–,95,–,–,–,·,·
S=c1nc2ccccc2c2nc(-c3ccccc3Cl)[nH]n12,–,–,134,–,–,–,129,28
SMILES,hgDAF-12 ag,DAX1 inh-1,AHR activator,hcDAF12 agonist,DAX1 inh-2,ssDAF-12 act,AHR act cf,PXR act counter
Cn1c(=O)c(=O)n(C)c2cc(S(=O)(=O)N3CCCC3C(=O)Nc3ccccc3F)ccc21 (stereo unspecified),–,–,–,–,–,–,·,·
C=CCN1[C@@H](C)[C@H](c2ccccc2)Oc2cccc(NCC(C)C)c2S1(=O)=O,–,·,·,–,–,–,·,·
O=C(/C(=C\c1ccccc1)c1nc2ccccc2[nH]1)c1ccc(Cl)cc1,11.2,–,80.4,–,–,–,–,117.0
Cn1/c(=N/NC(=O)c2cccc(OC(F)F)c2)sc2ccccc21,–,–,118,–,–,–,110,119
Cc1[nH]c2ccccc2c1/C=N/NC(=O)c1cccc(F)c1,–,7.8,–,–,–,–,·,·
Cc1ccc(Sc2ccc(CO)cc2[N+](=O)[O-])cc1,–,–,–,–,–,11,·,·
CN(C)c1cccc(-c2nccc(N3CCC(C(N)=O)CC3)n2)c1,–,·,·,–,·,–,·,·
COc1ccc(OC)c(S(=O)(=O)CC(O)CS(=O)(=O)c2ccccc2)c1 (stereo unspecified),–,–,–,–,–,–,·,·
O=C(CN1CCN(S(=O)(=O)c2ccc(F)c(F)c2)CC1)Nc1ccccc1C(=O)NC1CC1,–,–,–,–,–,–,·,·
COc1cc(/C=N/NC(=O)CNc2n[nH]c(=O)[nH]c2=O)ccc1OCc1ccccc1,–,–,–,–,–,–,·,·
N#CC1(NC(=O)CSc2nnc(-c3ccccc3F)n2N)CCCCC1,–,–,–,–,–,–,·,·
COc1ccccc1C(=O)N1CCN(C(=O)[C@H]2O[C@@H](n3cnc4c(N)ncnc43)[C@H](O)[C@@H]2O)CC1,–,·,·,–,–,–,·,·
COc1cccc(NC(=S)Nc2cccc3ccccc23)c1,–,–,87.7,–,–,–,–,105.3
Fc1ccc(/C=N/NC(=S)Nc2cccnc2)cc1,–,–,105,–,–,–,53,19
N/C(=N\c1nc2ccccc2o1)NC(=O)c1ccccc1F,–,–,104,–,–,–,167,15
COc1cc(NC(=O)c2cc(C)on2)cc(C(=O)Nc2cccc(C(F)(F)F)c2)c1,–,–,130.2,–,–,–,105.6,21.0
CC(C)(C)c1ccc(OCCCN2CCC(C(O)(c3ccccc3)c3ccccc3)CC2)cc1,–,·,·,–,–,–,·,·
Oc1c(C=NCc2ccc(F)cc2)[nH]c2ccc(Br)c(Cl)c12,–,·,81,–,–,–,86,31
Cc1ccccc1-c1nsc(SCC(=O)NCc2ccc3c(c2)OCO3)n1,–,–,86,–,–,–,–,30
O=C(Nc1ccc(C(F)(F)F)cc1)c1csc(-c2ccncc2)n1,–,–,66,–,–,–,·,·
CCOc1cc2nc(-c3ccc(OC)c(OC)c3)nc(N3CCOCC3)c2cc1OC,–,·,–,–,–,–,·,·
O=C(COC(=O)c1cc[n+]([O-])cc1)Nc1ccc(Cl)cc1Cl,–,–,–,–,–,–,·,·
CCOCC(=O)Nc1c(C(=O)Nc2ccc3c(c2)OCO3)oc2ccccc12,–,–,102,–,–,–,106,51

# Screens from PubChem.
